# Records with an inconclusive call do not appear. The source made the active and inactive calls. The call rests on the fitted dose curve; in most records, active means well fitted activation curve with a large enough effect; inconclusive means small, poorly fitted or top-dose-only effect; inactive means no such curve, though single readings can be large or run the other way.
# Assay: qHTS Assay for Agonists of the Relaxin Receptor RXFP1: V1B Hit Validation;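 further: counter-screen in HEK293 cells expressing V1B rather than RXFP1 for selectivity; nearly all actives have a fitted effect of over 65% in size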;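 on activation: cAMP accumulation with PDE4 inhibitor Ro 20-1724 present during compound exposure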
# Conditions: HEK293 V1B cells, cAMP TR-FRET, 30 min; series mostly up to 115 µM
# Summary of the method: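 TR-FRET cAMP readout (ex 320, em 615/665 nm) after 30 min RT lysis with d2-cAMP/cryptate antibody. Before that: HEK293 cells, compounds 30 min 37C, Ro 20174 present. Hill-fit EC50s.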
# Potency means the concentration at half of the fitted maximal effect.
row,Compound,Potency
1,Cc1ccc(CN(C)C(=O)c2ccc3c(c2)NC(=O)CS3)o1,inactive
2,CC(C)c1ccccc1NC(=O)c1ccccc1NC(=O)C1CCCCC1,inactive
3,Brc1ccc(-c2nn3c(-c4ccco4)nnc3s2)o1,13.8 µM (active)
4,Cc1cc(C)nc(NS(=O)(=O)c2ccc(NC(=O)c3nn(-c4ccccc4)ccc3=O)cc2)n1,15.5 µM (active)
5,Cc1cc(C)nc(NS(=O)(=O)c2ccc(N3C(=O)c4ccccc4C3=O)cc2)n1,29.8 µM (active)
6,Cn1c(=O)c2sccc2n2c(CCCC(=O)NCc3cccnc3)nnc12,19.4 µM (active)
7,CC(=O)c1sc(NC(=O)C(C)C)nc1C,17.3 µM (active)
8,CCN(CC)S(=O)(=O)c1ccc(C)c(NC(=O)Cn2cnc3cc([N+](=O)[O-])ccc3c2=O)c1,34.6 µM (active)
9,O=C(Nc1ccccc1C(=O)NCCN1CCOCC1)c1ccco1,inactive
10,Cc1cc(Br)c2nc3c(c(C(=O)O)c2c1)CCCCC3,1.54 µM (active)
11,COc1ccc(/C=C2/SC(=O)N(CC(=O)Nc3cc(C)on3)C2=O)cc1OC,inactive
12,CN(C)S(=O)(=O)c1ccc(C(=O)OCC(=O)Nc2cccnc2Cl)cc1,19.4 µM (active)
13,CC1(C)O[C@@H]2[C@H](O1)[C@@H](COS(=O)(=O)O)O[C@H]2n1cnc2c(N)ncnc21,3.88 µM (active)
14,CCc1ccc(-c2nc3ccc(Br)cc3c(C(=O)O)c2C)s1,3.46 µM (active)
15,Nc1ncnc2c1ncn2C1OC(CO)C(O)C1O (stereo unspecified),9.77 µM (active)
16,c1ccc(-c2nnc(-c3ccccn3)c(-c3ccccn3)n2)nc1,inactive

# Source: PubChem BioAssay AID492948 (National Center for Advancing Translational Sciences (NCATS), 2010)
